Experimental data as given in the supplement of paper PMC10849652.
The full data set covers some 8,800 targets. This sample favours those with a hit. About 0.5% of all pairs of compound and target were hits. Values without a mark were called inactive.

What was measured:
Assay in all cases: log2 fold change, soluble protein after heating vs DMSO (PISA); higher = thermal stabilisation; K562 lysate, 10 uM; active = over 0.2 and 3.5 SD of the protein, either way, in both replicates (recomputed)
nilotinib = compound: Cc1cn(-c2cc(NC(=O)c3ccc(C)c(Nc4nccc(-c5cccnc5)n4)c3)cc(C(F)(F)F)c2)cn1 [nilotinib]
Summary of the method: (§1)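 Quantification was by TMTpro 16plex LC-MS/MS with equalised channel sums, applied to the supernatant after 21,000xg for 90 min. Samples were crude K562 extract at 1 mg/mL protein in PBS pH 7.4 with 1 mM MgCl2, treated with 10 μM compound for 30 min, heated for 3 min across 48°C-58°C, pooled and brought to 0.5% NP-40 at 4°C. Values are log-two fold changes in thermal stability relative to solvent controls, from duplicates.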

[1] = compound: Cc1nc(Nc2n[nH]c3c2CN(C(=O)N[C@H](CN(C)C)c2ccccc2)C3(C)C)c2sccc2n1
Summary of the method: as §1

dasatinib = compound: Cc1nc(Nc2ncc(C(=O)Nc3c(C)cccc3Cl)s2)cc(N2CCN(CCO)CC2)n1 [dasatinib]
Summary of the method: as §1

[2] = compound: Cc1ncc(-c2ccnc(Nc3ccc(S(C)(=O)=O)cc3)n2)n1C(C)C
Summary of the method: as §1

[3] = compound: Cn1cc(-c2ccc3c(c2)CCN3C(=O)Cc2cccc(C(F)(F)F)c2)c2c(N)ncnc21
Summary of the method: as §1

quisinostat = compound: Cn1cc(CNCC2CCN(c3ncc(C(=O)NO)cn3)CC2)c2ccccc21 [quisinostat]
Summary of the method: as §1

tipifarnib = compound: Cn1cncc1[C@@](N)(c1ccc(Cl)cc1)c1ccc2c(c1)c(-c1cccc(Cl)c1)cc(=O)n2C [tipifarnib]
Summary of the method: as §1

[4] = compound: NC(=O)Nc1cc(-c2cccc(F)c2)sc1C(=O)N[C@H]1CCCNC1
Summary of the method: as §1

[5] = compound: NC(=O)c1cnc(N[C@@H]2CCCC[C@@H]2N)nc1Nc1cccc(-n2nccn2)c1
Summary of the method: as §1

[6] = compound: NC1(c2ccc(-c3nc4ccn5c(=O)[nH]nc5c4cc3-c3ccccc3)cc2)CCC1
Summary of the method: as §1

[7] = compound: NCC(=O)Nc1ccc(-n2nc(C(F)(F)F)cc2-c2ccc3c(ccc4ccccc43)c2)cc1
Summary of the method: as §1

vorinostat = compound: O=C(CCCCCCC(=O)Nc1ccccc1)NO [vorinostat]
Summary of the method: as §1

silmitasertib = compound: O=C(O)c1ccc2c(c1)nc(Nc1cccc(Cl)c1)c1ccncc12 [silmitasertib]
Summary of the method: as §1

[8] = compound: O=C1NC(=O)C(c2cnc3ccccn23)=C1c1cn2c3c(cc(F)cc13)CN(C(=O)N1CCCCC1)CC2
Summary of the method: as §1

entospletinib = compound: c1cn2cc(-c3ccc4cn[nH]c4c3)nc(Nc3ccc(N4CCOCC4)cc3)c2n1 [entospletinib]
Summary of the method: as §1

UniProt O60826, sequence (O60826 whole entry, looked up): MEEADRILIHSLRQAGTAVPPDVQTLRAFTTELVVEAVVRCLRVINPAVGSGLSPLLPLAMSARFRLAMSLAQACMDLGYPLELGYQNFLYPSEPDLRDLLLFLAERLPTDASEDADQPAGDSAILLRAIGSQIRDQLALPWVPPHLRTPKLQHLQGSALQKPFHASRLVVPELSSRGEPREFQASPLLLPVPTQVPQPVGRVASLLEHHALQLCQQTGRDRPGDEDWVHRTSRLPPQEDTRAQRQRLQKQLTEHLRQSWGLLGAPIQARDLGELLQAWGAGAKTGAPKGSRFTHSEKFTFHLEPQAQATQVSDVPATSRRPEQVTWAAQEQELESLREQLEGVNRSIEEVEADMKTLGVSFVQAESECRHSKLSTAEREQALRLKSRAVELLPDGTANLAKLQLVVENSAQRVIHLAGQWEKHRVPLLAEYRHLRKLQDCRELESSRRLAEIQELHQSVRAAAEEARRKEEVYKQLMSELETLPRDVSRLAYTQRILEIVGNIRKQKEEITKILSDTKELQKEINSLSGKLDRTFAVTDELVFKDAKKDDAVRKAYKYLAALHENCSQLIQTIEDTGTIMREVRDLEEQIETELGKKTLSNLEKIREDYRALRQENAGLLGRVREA
UniProt Q96RR4, sequence (Q96RR4 whole entry, looked up): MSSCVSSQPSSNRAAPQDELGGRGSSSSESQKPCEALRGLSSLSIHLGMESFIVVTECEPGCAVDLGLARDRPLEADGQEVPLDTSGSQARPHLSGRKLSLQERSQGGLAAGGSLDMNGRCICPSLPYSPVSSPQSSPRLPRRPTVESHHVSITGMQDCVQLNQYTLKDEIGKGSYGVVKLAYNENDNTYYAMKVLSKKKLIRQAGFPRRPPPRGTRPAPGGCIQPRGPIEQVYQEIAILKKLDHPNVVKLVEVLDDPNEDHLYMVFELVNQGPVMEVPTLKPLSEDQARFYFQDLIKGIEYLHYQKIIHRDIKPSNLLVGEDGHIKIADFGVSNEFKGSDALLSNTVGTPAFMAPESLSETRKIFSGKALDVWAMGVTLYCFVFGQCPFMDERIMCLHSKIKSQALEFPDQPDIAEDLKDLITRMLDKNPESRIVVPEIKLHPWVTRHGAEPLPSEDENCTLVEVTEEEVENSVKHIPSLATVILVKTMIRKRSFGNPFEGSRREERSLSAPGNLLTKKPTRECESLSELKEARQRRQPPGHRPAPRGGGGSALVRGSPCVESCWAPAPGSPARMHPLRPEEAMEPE
UniProt Q86WA6, sequence (Q86WA6 whole entry, looked up): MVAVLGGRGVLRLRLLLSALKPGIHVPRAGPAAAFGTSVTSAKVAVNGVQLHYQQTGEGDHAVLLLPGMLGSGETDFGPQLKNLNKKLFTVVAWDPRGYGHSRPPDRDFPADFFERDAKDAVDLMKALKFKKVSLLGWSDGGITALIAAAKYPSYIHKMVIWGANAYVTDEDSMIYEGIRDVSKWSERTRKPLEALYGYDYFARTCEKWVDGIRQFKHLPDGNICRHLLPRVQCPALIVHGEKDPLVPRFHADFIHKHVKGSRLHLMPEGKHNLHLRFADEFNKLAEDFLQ
UniProt Q9BV29, sequence (Q9BV29 whole entry, looked up): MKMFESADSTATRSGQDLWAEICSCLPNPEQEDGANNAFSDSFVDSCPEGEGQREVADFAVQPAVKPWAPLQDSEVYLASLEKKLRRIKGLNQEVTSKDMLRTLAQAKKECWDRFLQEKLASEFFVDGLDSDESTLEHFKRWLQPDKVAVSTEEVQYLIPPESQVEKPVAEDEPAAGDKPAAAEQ
UniProt O00311, sequence (O00311 whole entry, looked up): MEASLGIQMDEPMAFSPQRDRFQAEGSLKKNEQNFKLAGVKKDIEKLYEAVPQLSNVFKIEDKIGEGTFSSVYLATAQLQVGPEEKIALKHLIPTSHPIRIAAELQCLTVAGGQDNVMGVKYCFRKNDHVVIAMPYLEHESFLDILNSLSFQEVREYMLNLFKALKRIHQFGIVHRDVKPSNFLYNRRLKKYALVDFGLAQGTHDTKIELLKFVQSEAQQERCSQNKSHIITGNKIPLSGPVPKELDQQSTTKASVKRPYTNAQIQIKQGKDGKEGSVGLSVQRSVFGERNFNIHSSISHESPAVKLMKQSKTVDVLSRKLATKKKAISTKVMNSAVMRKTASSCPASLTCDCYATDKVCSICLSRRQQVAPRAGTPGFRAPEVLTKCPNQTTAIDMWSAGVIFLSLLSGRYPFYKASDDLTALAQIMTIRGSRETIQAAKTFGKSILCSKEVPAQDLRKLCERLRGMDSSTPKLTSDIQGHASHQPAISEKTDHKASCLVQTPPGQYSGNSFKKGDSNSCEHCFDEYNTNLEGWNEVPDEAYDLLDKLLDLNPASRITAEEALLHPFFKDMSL
UniProt O95260, sequence (O95260 whole entry, looked up): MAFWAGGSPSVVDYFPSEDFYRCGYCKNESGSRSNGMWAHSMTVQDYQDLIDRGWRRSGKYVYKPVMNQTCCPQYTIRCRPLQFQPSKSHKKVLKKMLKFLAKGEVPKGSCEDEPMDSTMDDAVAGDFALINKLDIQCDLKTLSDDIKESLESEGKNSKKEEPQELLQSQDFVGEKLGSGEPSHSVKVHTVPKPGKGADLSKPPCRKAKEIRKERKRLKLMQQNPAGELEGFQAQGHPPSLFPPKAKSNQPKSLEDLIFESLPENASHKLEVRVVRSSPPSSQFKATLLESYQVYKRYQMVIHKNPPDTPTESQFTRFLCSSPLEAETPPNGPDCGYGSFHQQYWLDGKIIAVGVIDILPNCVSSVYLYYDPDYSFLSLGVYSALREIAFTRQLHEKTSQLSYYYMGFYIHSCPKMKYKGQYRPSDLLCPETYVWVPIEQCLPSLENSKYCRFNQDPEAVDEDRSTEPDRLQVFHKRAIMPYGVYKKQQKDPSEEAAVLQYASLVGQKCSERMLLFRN
UniProt P21127, sequence (P21127 whole entry, looked up): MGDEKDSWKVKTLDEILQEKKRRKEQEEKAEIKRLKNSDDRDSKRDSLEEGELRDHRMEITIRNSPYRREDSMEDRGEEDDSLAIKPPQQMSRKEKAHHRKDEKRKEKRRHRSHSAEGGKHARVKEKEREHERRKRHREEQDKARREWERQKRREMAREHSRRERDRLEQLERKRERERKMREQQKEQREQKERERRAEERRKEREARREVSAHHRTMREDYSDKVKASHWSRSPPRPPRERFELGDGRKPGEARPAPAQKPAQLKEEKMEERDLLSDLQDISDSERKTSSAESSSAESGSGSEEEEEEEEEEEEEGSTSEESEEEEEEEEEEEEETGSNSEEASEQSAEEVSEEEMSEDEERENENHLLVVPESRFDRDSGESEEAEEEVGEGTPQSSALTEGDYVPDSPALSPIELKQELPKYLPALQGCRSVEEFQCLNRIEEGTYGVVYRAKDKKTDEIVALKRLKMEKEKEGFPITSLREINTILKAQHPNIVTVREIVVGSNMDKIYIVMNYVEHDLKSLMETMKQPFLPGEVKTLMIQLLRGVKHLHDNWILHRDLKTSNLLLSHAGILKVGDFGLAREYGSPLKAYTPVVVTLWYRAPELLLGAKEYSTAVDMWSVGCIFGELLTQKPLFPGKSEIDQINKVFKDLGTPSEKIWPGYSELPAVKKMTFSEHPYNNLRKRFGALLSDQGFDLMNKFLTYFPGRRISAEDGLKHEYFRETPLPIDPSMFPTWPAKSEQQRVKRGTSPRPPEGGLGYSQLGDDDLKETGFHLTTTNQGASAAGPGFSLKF
UniProt O60566, sequence (O60566 whole entry, looked up): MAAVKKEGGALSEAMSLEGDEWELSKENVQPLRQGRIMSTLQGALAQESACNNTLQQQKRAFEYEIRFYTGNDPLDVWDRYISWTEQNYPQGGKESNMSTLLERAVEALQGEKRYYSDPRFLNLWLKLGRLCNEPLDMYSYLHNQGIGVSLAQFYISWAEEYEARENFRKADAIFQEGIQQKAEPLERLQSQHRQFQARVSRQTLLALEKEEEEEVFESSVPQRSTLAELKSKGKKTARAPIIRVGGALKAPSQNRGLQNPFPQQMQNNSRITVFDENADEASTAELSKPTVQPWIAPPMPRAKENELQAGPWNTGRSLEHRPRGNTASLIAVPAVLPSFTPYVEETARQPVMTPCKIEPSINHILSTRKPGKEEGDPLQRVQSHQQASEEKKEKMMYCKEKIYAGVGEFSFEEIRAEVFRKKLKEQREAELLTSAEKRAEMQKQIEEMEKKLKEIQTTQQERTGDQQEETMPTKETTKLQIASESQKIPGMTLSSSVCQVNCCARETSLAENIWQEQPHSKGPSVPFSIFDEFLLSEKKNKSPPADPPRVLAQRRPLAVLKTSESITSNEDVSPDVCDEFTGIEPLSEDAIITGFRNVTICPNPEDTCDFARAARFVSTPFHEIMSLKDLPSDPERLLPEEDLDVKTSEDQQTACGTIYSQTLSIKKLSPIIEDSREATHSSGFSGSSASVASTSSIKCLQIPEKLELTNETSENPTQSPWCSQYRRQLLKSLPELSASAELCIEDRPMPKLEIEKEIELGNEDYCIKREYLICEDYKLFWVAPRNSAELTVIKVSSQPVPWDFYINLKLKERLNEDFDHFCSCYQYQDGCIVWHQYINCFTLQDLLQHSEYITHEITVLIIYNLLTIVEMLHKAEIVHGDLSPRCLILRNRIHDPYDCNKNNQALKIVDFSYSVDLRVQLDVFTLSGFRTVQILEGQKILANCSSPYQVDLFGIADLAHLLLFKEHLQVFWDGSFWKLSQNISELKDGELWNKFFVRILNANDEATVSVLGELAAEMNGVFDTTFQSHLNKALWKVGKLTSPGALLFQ
UniProt O43709, sequence (O43709 whole entry, looked up): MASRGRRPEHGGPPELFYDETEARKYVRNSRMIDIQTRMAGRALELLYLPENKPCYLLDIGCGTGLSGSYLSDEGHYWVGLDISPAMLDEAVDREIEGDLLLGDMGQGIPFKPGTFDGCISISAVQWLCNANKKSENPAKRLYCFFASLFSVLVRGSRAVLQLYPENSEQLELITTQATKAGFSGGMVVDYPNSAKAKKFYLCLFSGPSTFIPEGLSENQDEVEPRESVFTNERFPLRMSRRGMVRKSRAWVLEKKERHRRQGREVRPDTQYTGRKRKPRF

Row | Target | log2 fold change (nilotinib) | log2 fold change [1] | log2 fold change (dasatinib) | log2 fold change [2] | log2 fold change [3] | log2 fold change (quisinostat) | log2 fold change (tipifarnib) | log2 fold change [4] | log2 fold change [5] | log2 fold change [6] | log2 fold change [7] | log2 fold change (vorinostat) | log2 fold change (silmitasertib) | log2 fold change [8] | log2 fold change (entospletinib)
1 | BUD23 isoform 3 (UniProt O43709) | -0.003 | -0.008 | 0.035 | -0.084 | 0.035 | 0.009 | 0.015 | 0.035 | -0.076 | -0.017 | 0.007 | 0.014 | -0.07 | -0.021 | 0.055
2 | CDK11B (UniProt P21127) | -0.006 | -0.015 | -0.028 | 0.087 | 0.068 | -0.023 | 0.01 | 0.018 | 0.009 | -0.018 | 0.009 | -0.115 | 0.065 | -0.023 | 0.255 (active)
3 | CHCHD2 (UniProt Q9Y6H1) | -0.102 | 0.039 | 0.016 | -0.075 | 0.031 | -0.049 | 0.058 | -0.014 | -0.029 | 0.136 | -0.022 | -0.301 (active) | 0.044 | -0.017 | -0.06
4 | C1orf131 isoform 5 (UniProt Q8NDD1) | -0.106 | -0.059 | 0.048 | -0.135 | 0.034 | -0.103 | 0.073 | -0.025 | -0.035 | 0.002 | 0.059 | -0.445 (active) | -0.025 | 0.039 | -0.013
5 | ATE1 isoform 2 (UniProt O95260) | -0.099 | -0.006 | 0.069 | -0.032 | 0.017 | -0.014 | 0.025 | 0.034 | -0.002 | 0.014 | -0.068 | -0.444 (active) | 0.041 | -0.01 | -0.008
6 | CCDC32 isoform 2 (UniProt Q9BV29) | -0.009 | 0.024 | 0.021 | 0.105 | -0.001 | -0.05 | 0.076 | -0.028 | -0.05 | -0.03 | 0.005 | 0.058 | -0.044 | 0.009 | -0.042
7 | CDAN1 (UniProt Q8IWY9) | -0.029 | 0.022 | -0.055 | -0.014 | -0.037 | -0.09 | -0.026 | 0.066 | 0.017 | -0.032 | 0.019 | -0.326 (active) | 0.05 | 0.056 | -0.006
8 | BRD4 (UniProt O60885) | 0.034 | -0.009 | -0.018 | 0.019 | -0.001 | -0.091 | -0.019 | 0.013 | -0.051 | -0.008 | 0.01 | -0.115 | -0.011 | -0.02 | -0.028
9 | CAMK2G isoform 8 (UniProt Q13555) | -0.007 | 0.518 (active) | -0.034 | 0.039 | -0.062 | -0.125 | -0.005 | 0.219 | 0.019 | -0.125 | -0.044 | -0.208 | 0.087 | 0.084 | 0.004
10 | CCDC22 (UniProt O60826) | 0.007 | -0.018 | -0.055 | -0.005 | -0.006 | -0.006 | 0.012 | 0.041 | 0.025 | -0.017 | 0.056 | -0.222 (active) | 0.022 | 0.014 | -0.021
11 | BPHL (UniProt Q86WA6) | -0.049 | 0.084 | 0.008 | -0.043 | 0.055 | -0.02 | 0.01 | -0.03 | 0.016 | 0.022 | -0.093 | 0.143 | 0.049 | -0.006 | 0.028
12 | C1orf112 (UniProt Q9NSG2) | 0.089 | -0.015 | -0.102 | 0.017 | 0.05 | -0.1 | -0.046 | 0.036 | -0.03 | -0.007 | -0.075 | -0.095 | -0.084 | 0.003 | -0.037
13 | AURKA (UniProt O14965) | -0.065 | 0.209 | 0.226 | 0.174 | 0.027 | -0.117 | -0.088 | 0.18 | -0.04 | -0.05 | -0.008 | -0.236 | 0.135 | 0.1 | 0.167
14 | CDC42BPA isoform 6 (UniProt Q5VT25) | -0.01 | 0.003 | 0.012 | 0.013 | 0.048 | 0.025 | 0 | 0.004 | -0.002 | 0.024 | -0.008 | -0.224 (active) | 0.018 | 0.001 | 0
15 | BUB1B isoform 3 (UniProt O60566) | 0.007 | -0.012 | -0.015 | 0.014 | 0.024 | -0.076 | -0.013 | 0.028 | -0.003 | -0.004 | 0.004 | -0.376 (active) | 0.015 | 0.006 | 0.013
16 | CDK9 isoform 2 (UniProt P50750) | -0.035 | 0.255 | 0.003 | 0.403 (active) | -0.007 | -0.028 | -0.016 | 0.009 | 0.078 | -0.04 | 0.081 | -0.198 | 0.164 | 0.402 | 0.038
17 | CDC7 (UniProt O00311) | -0.049 | 0.028 | 0.029 | 0.059 | 0.001 | -0.047 | -0.009 | 0.015 | -0.022 | -0.016 | 0.086 | -0.152 | -0.077 | -0.01 | 0.007
18 | CAMKK2 (UniProt Q96RR4) | -0.038 | 0.176 | 0.031 | 0.028 | 0.023 | -0.01 | -0.037 | 0.1 | -0.046 | 0 | 0.081 | -0.325 (active) | 0.074 | -0.02 | 0.039
19 | CENPQ (UniProt Q7L2Z9) | -0.025 | 0.044 | 0 | -0.036 | -0.015 | 0.07 | -0.076 | 0.047 | 0.164 | -0.107 | -0.016 | 0.061 | -0.014 | 0.028 | 0.047
